# Experimental data published in PubChem BioAssay (Tox21).
# Results filed as inconclusive are left out. Active and inactive are the calls of the source. The call rests on the fitted dose curve; in most records, active means well fitted cell-killing curve with a large enough effect in the repeat runs; inconclusive means weak or mixed curves, or effect the other way; inactive means no such curve, though single readings can be large or run the other way.
# Assay: qHTS assay to identify small molecule agonists of the farnesoid-X-receptor (FXR) signaling pathway - cell viability counter screen (AID 743218); further: nearly all actives have a fitted effect of over 45% in size
# Conditions: FXR-bla HEK293T viability, CellTiter-Glo luminescence, 16 h; series mostly up to 62.6 µM
# Text: U.S. Tox21 Program National Center for Advancing Translational Sciences [NCATS] NIH Chemical Genomics Center [NCGC] U.S. Environmental Protection Agency [EPA] National Institutes of Environmental Health Sciences [NIEHS] National Toxicology Program [NTP] U.S. Food and Drug Administration [FDA] Tox21 Assay Overview: The farnesoid-X-receptor (FXR), a nuclear hormone receptor, is highly expressed in liver, intestine, kidney and adrenal cortex. Natural ligands of FXR are the bile acids (Cholic acid, Chenodeoxy cholic acid etc). FXR is an important regulator of diverse metabolic pathways, including the bile acid homeostasis, lipid and glucose metabolisms. FXR regulates the expression of target genes by binding either as a monomer or as a heterodimer with the retinoid X receptor (RXR). Numerous studies have reported that FXR exerts protective function during cholestasis, diabetes, liver regeneration, and cancer. To identify compounds that activate FXR signaling, GeneBLAzer FXR-UAS-bla HEK 293T cell line (Invitrogen, Carlsbad, CA) containing a beta-lactamase reporter gene under the control of a UAS response element was used to screen the Tox21 10K compound library. The cytotoxicity of the Tox21 compound library against the FXR-bla cell line was tested in parallel by measuring the cell viability using CellTiter-Glo assay in the same wells.
# Tox21 Assay Protocol Summary: FXR-bla cells were dispensed at 5000 cells/5uL/well in 1536-well black wall/clear bottom plates using a Multidrop Combi (Thermo Fisher Scientific, Waltham, MA) dispenser. After the assay plates were incubated at 37 C and 5% CO2 for 5 h, 23 nL of compounds dissolved in DMSO, positive controls or DMSO only was transferred to the assay plate by a Pintool station (Kalypsys, San Diego, CA). The assay plates were incubated at 37C for 16 h. After 1 uL of LiveBLAzerTM B/G FRET substrate was added using a Bioraptr Flying Reagent Dispenser (FRD) workstation (Beckman Coulter, Indianapolis, IN), the plates were incubated at room temperature for 2 h, and fluorescence intensity was measured by an Envision plate reader (PerkinElmer, Shelton, CT). For cell viability readout that measures cytotoxicity, 4uL/well of CellTiter-Glo reagent was added into the assay plates using a Bioraptr FRD. After 30 min incubation at room temperature, the luminescence intensity in the plates was measured using a ViewLux plate reader (PerkinElmer).
row,Compound,outcome
1,C1CC2OC2CC1C1CO1 (stereo not given),inactive
2,Cn1cc(-c2ccccc2)c(=O)c(-c2cccc(C(F)(F)F)c2)c1,inactive
3,Cc1cc(-c2cc(C)c(N)c(C)c2)cc(C)c1N,inactive
4,CC(C#N)CCC#N (stereo not given),inactive
5,O=c1n(Cl)c(=O)n(Cl)c(=O)n1Cl,inactive
6,CC(C)=C[C@@H]1[C@@H](C(=O)OCc2coc(Cc3ccccc3)c2)C1(C)C,inactive
7,C#CCN(C)[C@H](C)Cc1ccccc1,inactive
8,CCCCN(CC)C(=O)SCCC,inactive
9,Nc1c(Cl)c(Cl)nc(C(=O)O)c1Cl,inactive
10,CC(=O)C=C(C)C,inactive
11,CCCCN(CCCC)SN(C)C(=O)Oc1cccc2c1OC(C)(C)C2,inactive
12,O=C(NC(=O)c1c(F)cccc1F)Nc1cc(Cl)c(OC(F)(F)C(F)C(F)(F)F)cc1Cl (stereo not given),inactive
13,ClCCBr,inactive
14,CCCCOC(=O)c1ccccc1C(=O)OCCCC,inactive
15,[N-]=[N+]=[N-],inactive
16,CCC(C)(CC)c1cc(NC(=O)c2c(OC)cccc2OC)on1,inactive
17,CC(C)C#N,inactive
18,CCCN(CCC)N=O,inactive
19,Cc1ccccc1O,inactive
20,Oc1ccccc1Cl,inactive

row,Compound,outcome
1,O=c1ccc(=O)[nH][nH]1,inactive
2,Cc1ccc(N)cc1N,inactive
3,Clc1cccc(Cl)c1Cl,inactive
4,Nc1ccc(Cc2ccc(N)cc2)cc1,inactive
5,COC(=O)c1ccccc1N,inactive
6,[O-][Cl+2]([O-])O,inactive
7,O=C1CCCN1,inactive
8,O=NN1CCCCCCC1,inactive
9,CC(C)OC(=O)Nc1ccccc1,inactive
10,O=C(O)c1ccccn1,inactive
11,Cc1ccc([N+](=O)[O-])cc1C,inactive
12,Cc1cc(Cl)ccc1O,inactive
13,CC(C)(C)C(O)(CCc1ccc(Cl)cc1)Cn1cncn1 (stereo not given),inactive
14,c1cc2c3c(cccc3c1)CC2,inactive
15,CCN(CC)c1ccccc1,inactive
16,CCCN(CCC)c1c([N+](=O)[O-])cc(C(F)(F)F)cc1[N+](=O)[O-],inactive
17,c1ccc(-c2ccccc2)cc1,inactive
18,CN(C)N=O,inactive
19,Cc1ccc(N)cc1Cl,inactive
20,CC(Oc1ccc(Cl)cc1Cl)C(=O)O (stereo not given),inactive
